SMILES strings stand for the structures. Values without a mark were called inactive. The rule behind the calls is not given here.

Our source for the inhibition values is PubChem BioAssay.

Sequence of Pantothenate synthetase (Mycobacterium tuberculosis (strain ATCC 25618 / H37Rv)) (P9WIL5 whole entry, looked up): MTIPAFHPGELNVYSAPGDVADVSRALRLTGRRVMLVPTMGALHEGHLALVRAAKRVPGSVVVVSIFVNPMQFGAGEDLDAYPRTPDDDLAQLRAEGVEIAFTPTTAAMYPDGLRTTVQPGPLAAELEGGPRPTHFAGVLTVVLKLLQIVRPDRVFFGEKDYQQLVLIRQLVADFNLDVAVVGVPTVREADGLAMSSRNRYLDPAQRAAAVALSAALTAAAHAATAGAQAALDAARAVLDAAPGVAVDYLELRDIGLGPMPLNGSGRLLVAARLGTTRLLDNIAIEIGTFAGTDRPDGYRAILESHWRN

The test addresses Pantothenate synthetase (Mycobacterium tuberculosis (strain ATCC 25618 / H37Rv)) (UniProt P9WIL5). Description: Recombinant Mtb pantothenate synthetase (PanC) inhibitors, coupled enzyme, confirmatory (AID 375).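 Note: 0% = full reaction with vehicle and 100% = no enzyme background.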 The following applies: coupled enzyme assay; at 10 µM, hits give high values.
Broadly, the inhibition is the change of the read-out against control, counted positive when it falls. Turning to `O=C(CSc1nnc(-c2ccccc2)o1)NC1CCCCC1`, the inhibition is 0%. For the compound `CC(=O)NCCc1ccc(S(=O)(=O)NCc2ccc3c(c2)OCO3)cc1`, the inhibition is 0%. On to `Nc1nc(-n2cnnc2)nn1-c1ccccc1`, for which the inhibition was 0%. For `Cc1ccc(N2C(N)=NC(N)=NC23CCCC3)c(C)c1` the value was 3%; for `C1COC(NC(C2CC2)C2CC2)=N1`, 4%; for `Nc1nnc(SCC(=O)N2CCN(c3ccccc3)CC2)n1-c1ccccc1`, 7%. For `CCOC(=O)N1CCN(CC(O)COc2ccccc2C(C)CC)CC1` (stereo not given) the value was 7%. In the case of `CC1(C)Cc2c(c(N3CCOCC3)nc3sc(C#N)c(N)c23)CS1`, the inhibition is 0%. In the case of `Cc1cc(C)c2c(=O)n(CC(=O)NCCCN3CCN(c4ccccc4F)CC3)sc2n1`, the inhibition was 0%.

Consider `Cc1cccc(-n2ncc3c(NCc4cccs4)ncnc32)c1`, for which the inhibition is 0%.

As for `CCn1c(=O)c(=O)[nH]c2cc(C(=O)N3CCN(c4ccccc4F)CC3)ccc21`, the inhibition was 4%.

As to `CC1(C)Cc2noc(N)c2C(C)(C)N1OC(=O)c1ccco1`, the inhibition was 0%.

`c1ccc(CNC2=NCCC2)nc1`: the inhibition is 0%. For `CC(=O)OCC(=O)c1ccc2ccn(C(C)=O)c2c1` the value was 3%. `Cc1ccc(CN2C(=O)CCC2C(=O)NC2CCCC2)cc1` (stereo not given): the inhibition was 0%. For `Cc1nc(NCc2ccco2)c2oc3ccccc3c2n1` the value was 4%. For `Cc1cc(C)c(C#N)c(SCc2ccc(C#N)cc2)n1` the value was 0%; for `CCC1(c2ccccc2)C(=O)NCNC1=O`, 7%; for `COc1ccc(OCc2cccc(C(=O)O)c2)cc1`, 0%. As to `O=C(CCC1COc2ccccc2O1)NCC1COc2ccccc2O1` (stereo not given), the inhibition was 0%. For the compound `CC(CCc1ccccc1)NCc1ccncc1` (stereo not given), the inhibition was 5%. As for `COC(=O)C(C#N)C(=C1C(=O)CC(C)(C)CC1=O)c1ccc(O)cc1` (stereo not given), the inhibition was 0%. For `Cc1cc(C(=O)NCCCc2ccccc2)no1`, the inhibition is 10%. For `O=c1cc(CN2CCN(c3ccc(F)cc3)CC2)nc2sccn12` the value was 0%. Under `COc1ccc(-c2nc3c(n2O)CCC/C3=N\O)cc1` stands 0%. Consider `Cc1ccc(NC(=O)c2ccccc2O)cc1`, for which the inhibition is 1%.

As for `CCOc1ccccc1N1CCN(S(=O)(=O)c2cccc3nsnc23)CC1`, the inhibition is 0%. Take `Cc1ccc2occ(CN3CCN(c4ccccc4)CC3)c(=O)c2c1`: the inhibition was 0%. Under `CCOC(=O)CN1CC23C=CC(O2)C(C(=O)Nc2ccc(OCC)cc2)C3C1=O` (stereo not given) stands 3%; under `COc1ccc(C2CC(c3ccc(Cl)cc3)Nc3nc(NC(=O)c4ccco4)nn32)cc1` (stereo not given), 4%. Under `O=C(CC(SCCO)c1ccc2c(c1)OCO2)c1ccco1` (stereo not given) stands 0%.

`Cc1cccc(C)c1NC(=O)CS(=O)CC(=O)NC1CCCc2ccccc21` (stereo not given): the inhibition was 12%. For `OC1(c2cccc(C(F)(F)F)c2)CCN(c2ccc(-c3ccccc3)nn2)CC1` the value was 0%; for `COc1ccc(Cn2nnnc2C(c2ccncc2)N2CCOCC2)cc1` (stereo not given), 0%; for `CC(=O)Nc1nc(=S)ss1`, 6%. Under `C[C@H](NC(=O)Nc1cccc(C(F)(F)F)c1)C(=O)O` stands 0%; under `COc1ccc(-c2nnc(-c3ccc(N)cc3)o2)cc1`, 4%.

`CCN(CC)S(=O)(=O)c1ccc(NC2CCCc3ccccc32)nc1` (stereo not given): the inhibition was 0%. For the compound `CN=Cc1cc(-c2ccccc2)sc1O`, the inhibition is 0%.

In the case of `CCN(CC)S(=O)(=O)c1ccc(C(=O)N2CCN=C2SCc2cccnc2)cc1`, the inhibition is 0%.
